# Screens (PubChem BioAssay)
# AMA1-RON2 inh: AMA1-RON2 (P. falciparum) interaction inhibition; AlphaScreen AMA1-biotinylated RON2 peptide binding; Potency, µM (titrated, usually from 58.2 µM), without a hit: at the top dose activity change, negative = inhibition, most hits filed as inhibitors; 0.2% of 360,000 active; AID 720542;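 further: 0% = vehicle wells and -100% = peptide control; nearly all actives have a fitted effect of over 45% in size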
#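 AMA1 (3D7) with his tag at 25 nM final met compounds first, then biotinylated RON2 peptide at 25 nM; detection used donor plus acceptor beads, 10 µg/mL apiece, read by AlphaScreen after 30 min at room temperature.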
# AmpC inh detg: inhibitors of E. coli AmpC beta-lactamase with detergent; 0.041% of 370,000 active; Potency, µM (titrated, usually from 114 µM), inactives show at the highest dose activity change, negative = inhibition, actives largely listed as inhibitors; P00811; AmpC hydrolysis of nitrocefin, absorbance 480 nm, 0.01% Triton;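 further: 0% = no-compound wells and -100% = no-enzyme wells; nearly all actives have a fitted effect of over 25% in size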
# Target sequence (P00811 whole entry, looked up): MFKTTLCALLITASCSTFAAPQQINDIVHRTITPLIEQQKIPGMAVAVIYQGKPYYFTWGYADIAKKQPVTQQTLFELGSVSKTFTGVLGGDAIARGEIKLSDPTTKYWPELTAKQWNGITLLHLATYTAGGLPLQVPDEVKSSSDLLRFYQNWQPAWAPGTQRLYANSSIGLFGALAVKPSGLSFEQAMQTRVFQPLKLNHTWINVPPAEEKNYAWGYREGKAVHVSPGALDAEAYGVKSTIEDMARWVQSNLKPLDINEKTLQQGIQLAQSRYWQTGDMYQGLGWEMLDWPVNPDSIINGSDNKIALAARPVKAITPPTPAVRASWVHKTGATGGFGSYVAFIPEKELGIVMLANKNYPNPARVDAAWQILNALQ
#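 AmpC (5.3 nM in the dispensed reagent) in 20 mM phosphate pH 7.0 with 0.01% (detergent screen) or 0.0001% Triton X-100 was preincubated with compounds for 15 min at room temperature. Nitrocefin was then added from an 800 uM solution, and hydrolysis was followed at 480 nm.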
# AmpC no deterg: AmpC beta-lactamase inhibition without detergent. AmpC nitrocefin hydrolysis, absorbance 480 nm, 0.0001% Triton. P00811. Potency, µM (doses to about 57.1 µM), for the others: top-dose activity change, negative = inhibition, most hits filed as inhibitors. 0.52% of 330,000 active. AID 485341;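 further: plate controls were no compound for no effect and no enzyme for full effect; nearly all actives have a fitted effect of over 20% in size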
#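 AmpC (5.3 nM in the dispensed reagent) in 20 mM phosphate pH 7.0 with 0.01% (detergent screen) or 0.0001% Triton X-100 was preincubated with compounds for 15 min at room temperature. Nitrocefin was then added from an 800 uM solution, and hydrolysis was followed at 480 nm.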
# Sm TGR inh: S. mansoni TGR enzyme inhibition; 3% of 360,000 active; Potency, µM (highest dose often 114 µM), for the others: at the top dose activity change, negative = inhibition, most hits filed as inhibitors; AID 485364; purified TGR, DTNB reduction, TNB absorbance 405 nm; further: nearly all actives have a fitted effect of over 60% in size
#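 Kinetic colorimetric format: TGR-catalysed, NADPH-driven DTNB reduction monitored via TNB absorbance. Enzyme dispensed at 20 nM; compound exposure 15 min at room temperature before reaction start.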
# RE007 growth inh: less growth of the S. pombe RE007 Vpr strain; S. pombe RE007 Vpr strain, BacTiter-Glo ATP luminescence, 24 h; Potency, µM (doses to about 92.2 µM), for the others: top-dose activity change, negative = less growth, usual class: inhibitors; 0.21% of 360,000 active; AID 651644; active means well fitted falling curve with a large enough effect; inconclusive means small, poorly fitted or top-dose-only effect; inactive means no such curve, though single readings can be large or run the other way; further: nearly all actives have a fitted effect of over 50% in size
#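 Fission yeast strain RE007, carrying one chromosomally integrated HIV-1 vpr copy, was seeded at OD 0.01 in PMG+AL medium with 23 nL pinned compound. After 24 h at 30 °C and 99% humidity, viability was read by BacTiter-Glo luminescence.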
# Active calls of the source: *; ? = inconclusive; nt = not tested or not shown. Most compounds without a hit are left out; they make up all but 3.2% or so of the library. Unless noted, the call rests on the fitted dose curve; in most records, active means well fitted curve in the direction sought with a large enough effect; inconclusive means small, poorly fitted or top-dose-only effect, or another doubt; inactive means no such curve, though single readings can be large; an effect the other way counts as inactive or inconclusive. Unless noted, on the % scale 0 is the no-effect control and ±100 the full control effect; potency means the concentration at half of the fitted maximal effect.
SMILES,AMA1-RON2 inh,AmpC inh detg,AmpC no deterg,Sm TGR inh,RE007 growth inh
CCOc1cccc(C(=O)Nc2ccc(-c3nc4cc(C)cc(C)c4o3)cc2)c1,nt,-2.9%,nt,-11.6%,nt
Cc1ccccc1-c1nc(SCc2cccnc2)c2c(=O)n(C)c(=O)n(C)c2n1,-8.1%,-7.0%,-15.5%,44.7µM*,?
COc1ccccc1N1CCN(C(=O)c2ccc3nc(-c4ccco4)c(-c4ccco4)nc3c2)CC1,-28.1%,1.5%,174.8%,14.1µM*,22.2%
CN(C)c1ccc(NC(=O)Nc2ccc3c(c2)c(=O)n(C)n3-c2ccccc2)cc1,20µM*,nt,nt,nt,-14.3%
Cc1ccccc1-c1nn(-c2ccc(F)cc2F)cc1CNCCN(C)C,17.6%,?,18.7%,-0.5%,-22.3%
COc1cc(OC)cc(-c2cc3ccc(OC)cc3cn2)c1,21.7%,5.3%,57.0%,6.0%,39.8µM*
COC(=O)c1cc(NC(=O)c2c(-c3ccccc3)noc2C)ccc1N1CCOCC1,12.7%,0.6%,51.3%,-3.2%,3.7%
O=C(NC(=S)Nc1cccc(NC(=O)c2ccccc2)c1)c1cccc([N+](=O)[O-])c1,26.0%,-10.2%,-23.6%,-6.6%,20.9%
COc1ccc(N(Cc2cc(=O)[nH]c3ccccc23)C(=O)CCl)cc1,-0.8%,-14.8%,-3.8%,7.94µM*,5.1%
COc1ccc(C(=O)O/N=C(\C)c2nccs2)cc1,9.9%,-5.3%,-1.0%,7.7%,-15.5%
CCOC(=O)c1c(C)oc2nc(C)nc(NCc3ccccc3Cl)c12,nt,19.1%,nt,6.2%,nt
Cc1cc(NC(=O)Nc2nnc(N3CCCCC3)s2)ccc1Br,nt,25.3%,nt,-0.8%,nt
COc1ccc2c(CCN)c[nH]c2c1,-2.4%,-0.9%,-5.7%,3.5%,-0.1%
CCOc1cccc2cc(C(=O)Oc3ccc(OC)cc3)c(=O)oc12,0.0%,-14.1%,-16.5%,39.8µM*,2.5%
CCn1nc(C)c(CCN(C)C(=O)Nc2cc(Cl)c(OC)cc2OC)c1C,nt,16.0%,nt,3.7%,nt
CNC(=S)Nc1cccc(C(=O)O)c1,3.6%,-10.2%,-19.5%,3.16µM*,2.4%
CCOc1ccccc1N(CC)C(=O)c1noc2c1COc1ccc(C)cc1-2,nt,12.8%,nt,5.1%,nt
COc1ccc(C)cc1NC(=O)C(Sc1nnc(Nc2ccccc2F)s1)c1ccccc1 (stereo not given),-16.9%,-7.7%,3.55µM*,-1.0%,-8.3%
Oc1ccc(Nc2nc(-c3ccc(Cl)cc3)nc3ccccc23)cc1,nt,0.5%,nt,8.1%,nt
O=C(CSc1ccc(-c2cccnc2)nn1)c1ccc([N+](=O)[O-])cc1,58.4%,3.4%,-30.2%,-15.0%,6.8%
COc1cc(/C=N/Nc2ccccc2C(F)(F)F)ccc1O,-6.1%,-0.1%,-51.4%,39.8µM*,7.4%
NS(=O)(=O)c1cccc(NC(=S)NC(=O)c2cccc([N+](=O)[O-])c2)c1,60.4%,3.0%,-25.3%,15.8µM*,9.7%
COc1ccccc1N1CCN(C(=O)c2cc(C3CC3)on2)CC1,-9.6%,?,20µM*,-29.6%,15.6%
O=C1C(Cl)=C(Nc2ccc3cn[nH]c3c2)C(=O)c2ccccc21,-16.9%,-3.0%,-38.2%,0.316µM*,31.6µM*
Cc1ccc(-c2nc3cnccn3c2Nc2ccccc2)o1,2.6%,-7.7%,-3.8%,?,15.4%
SMILES,AMA1-RON2 inh,AmpC inh detg,AmpC no deterg,Sm TGR inh,RE007 growth inh
COc1cccc(OCc2cc(/C=N/Nc3ccc(C(=O)O)cc3)ccc2OC)c1,-2.4%,5.0%,17.8µM*,-23.3%,-5.8%
CCCCOc1ccc(C(=O)N2CCCCC2CCN2CCOCC2)cc1 (stereo not given),nt,5.3%,nt,0.0%,nt
Cc1ccc(C)c2sc(N3CCN(C(=O)C(C)(C)C)CC3)nc12,nt,-1.4%,nt,?,nt
O=C(Cn1ncc2c3ccccc3n(Cc3cccc(Cl)c3)c2c1=O)NCCC1=CCCCC1,nt,18.6%,nt,2.2%,nt
Cc1ccc(S(=O)(=O)CCC(=O)N2CCN(c3ccc(Cl)cc3)CC2)cc1,-15.0%,3.5%,56.5%,12.6µM*,-4.4%
CC1(OC(=O)c2ccc(Cl)nc2)C(=O)C=C2C=C3CCCN3C=C2C1=O (stereo not given),?,1.9%,36.5%,35.5µM*,-12.9%
CCOc1ccc(-c2c(C(=O)N/N=C/c3cccc(Br)c3)nnn2-c2nonc2N)cc1,40.5%,0.7%,15.8µM*,2.1%,-8.8%
CCCNC(=O)CN1C(=O)CSc2ccc(S(=O)(=O)N3CCC(C)CC3)cc21,nt,-2.1%,nt,4.1%,nt
O=C1C(Cl)=C(Nc2ccccc2O)C(=O)N1CCc1ccccc1,-7.9%,-15.5%,-20.7%,28.2µM*,nt
COC(=O)c1scc(C)c1NC(=O)/C=C/C(=O)O,0.3%,-9.2%,-18.0%,1.41µM*,5.8%
O=C(Nc1ccc2nc(SCC(=O)N3CCc4ccccc43)sc2c1)c1ccc(F)cc1,nt,21.2%,nt,51.6%,nt
CCC(=O)Nc1cccc(NC(=S)NC(=O)c2ccccc2Cl)c1,5.9%,-6.2%,-48.0%,?,7.2%
O=C(COC(=O)/C=C/c1ccco1)NCc1ccc2c(c1)OCO2,-15.2%,4.1%,-25.5%,35.5µM*,13.4%
COc1ccc(NC(=O)CSc2oc(-c3ccc(C)cc3)nc2S(=O)(=O)c2ccc(C)cc2)c(OC)c1,nt,-5.9%,nt,50.1µM*,nt
COc1ccc(NC(=O)C2=C(C)C(=O)OC23CCN(C(C)C)CC3)cc1Cl,nt,-0.3%,nt,-13.1%,nt
CC1C/C(=C/c2ccccn2)C(=O)/C(=C/c2ccccn2)C1 (stereo not given),3.7%,-6.8%,15.6%,15.8µM*,63.1µM*
COc1ccc(NC(=O)c2c(C)oc3ccc(O)c(CN4CCCCCC4)c23)cc1Cl,nt,-5.2%,nt,-9.2%,nt
Cc1cc(OCCn2cc(/C(N)=N/O)c3ccccc32)ccc1Cl,-7.4%,?,15.8µM*,-20.0%,0.0%
O=C(CCCn1c(=O)c2ccccc2n(CC(=O)NCc2ccco2)c1=O)NCc1ccco1,-1.6%,?,-7.5%,25.1µM*,10.7%
Fc1ccccc1N1CCN(c2ncnc3onc(-c4ccc(Cl)cc4)c23)CC1,nt,-0.4%,nt,-0.2%,nt
O=C(COCc1cc(-c2ccc(F)cc2)on1)Nc1cc(Cl)cc(Cl)c1,nt,18.2%,nt,7.6%,nt
COc1cccc2c(=O)n(CC(=O)Nc3ccc(F)cc3F)ccc12,-0.3%,?,25.1µM*,0.6%,3.3%
Cc1ccc(NC(=O)CC2SC3=NCCN3C2=O)cc1 (stereo not given),-11.7%,-2.9%,-38.9%,7.94µM*,5.01µM*
